# From PubChem BioAssay
# A selection: hits, their analogues and other compounds. The true share with any hit is near 6.6%.
# CSC inhib: blocks cancer stem cells; cancer stem cell-like cells viability, luminescence; inhibition, % at 7.5 µM; actives 1.1% (n = 300,000); in the data active = inhibition above about 75%; tested in HMLE shEcad cells
# Gli-Sufu antag: antagonists of Gli-Sufu signaling. Sufu-KO-LIGHT fibroblasts, Gli luciferase reporter luminescence. inhibition, % at 5 µM. actives 0.74% (n = 340,000). AID 588413;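 active = inhibition above about 55%, limit read from the data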;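 note: 0% = DMSO-treated cells and 100% = wells with medium but no cells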
# Beta cell apopt: blocks beta cell apoptosis | INS-1E cytokine-induced death, ATP luminescence, 48 h; percent of positive-control rescue, neutral wells zero | AID 435005 | actives 0.8% (n = 300,000) | protection from apoptosis, % (no concentration beside the values);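 active = Every replicate reaches about 75%, or at least half do and their mean reaches it too, limit read from the data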;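 note: 0% = cytokine-treated negative control wells and 100% = positive control rescue; higher means more ATP so stronger rescue from cytokine killing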
# Mdm2-MdmX inh: human Mdm2/MdmX binding inhibition | O15151+Q00987 | SaOS-2 split-luciferase Mdm2/MdmX complementation, luminescence | inhibition, % at 8 µM | actives 3% (n = 330,000);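 active = inhibition of at least 50% at 8 µM in the primary screen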
# GRIN3A LBD mod: NR3A (human) ligand-binding domain modulation | NR3A LBD differential scanning fluorimetry, Tm shift; 0% = protein alone, 100% = glycine-bound protein | Tm shift relative to glycine control, % at 25 µM | actives 2.5% (n = 340,000);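 active = melting temperature shift of at least 10% of the positive control shift, at one fixed dose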
# MPTP inh: permeability transition pore inhibition. isolated mouse mitochondria, Ca2+ swelling absorbance, 30 min. inhibition, % at 10 µM. actives 1.4% (n = 360,000). AID 602449;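 active = inhibition of 50% or more, scaled per plate between neutral and stimulator controls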;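 note: 0% = DMSO wells given calcium and 100% = 1 mM EGTA wells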
# * hit, by the source's call; / = no result given.
SMILES,CSC inhib,Gli-Sufu antag,Beta cell apopt,Mdm2-MdmX inh,GRIN3A LBD mod,MPTP inh
Cc1[nH]n(-c2ccccc2)c(=S)c1C=Nc1ccc([N+](=O)[O-])cc1,19,-3,-5,/,23*,2
COc1ccc2ccccc2c1/C=N/NC(=O)c1nnn(-c2nonc2N)c1C(C)C,29,0,3,19,13*,3
COc1ccc([N+](=O)[O-])cc1NC(=O)c1cccs1,0,-1,4,15,0,-4
CCc1ccc(CCC(=O)N2CCN(S(=O)(=O)c3ccc(Br)cc3)CC2)cc1,/,/,/,/,/,0
O=C(COCc1ccccc1)N[C@@H]1c2ccccc2CC[C@@H]1OCc1ccccc1,/,-15,/,2,17*,-2
O=C(Nc1ccc(S(=O)(=O)N2CCCC2)cc1)Nc1ccc(F)cc1F,2,-4,2,33,37*,31
CCCNC(=O)CN1C(=O)NC(Cc2c[nH]c3ccccc23)C1=O (stereo unspecified),5,-10,3,-34,0,-2
CC(C)N(C(=O)[C@H]1C[C@H](CC(=O)NCCN2CCOCC2)C(=O)N2CCc3c([nH]c4cc(CCC(=O)N(C)C)ccc34)[C@]12C)C(C)C,/,-3,/,0,5,-1
CC(C)[C@@H]1CC[C@@H](C)c2c(-c3ccccc3)n[nH]c21,101*,-9,-1,-1,-3,-2
Cc1cc(C)nc(SCc2ccc(C(=O)NNC(=O)Nc3cccc(Cl)c3)cc2)n1,111*,13,-4,/,10,3
Cc1oc(C(C)(C)C)cc1-c1cc(NC(=O)c2ccc([N+](=O)[O-])cc2)n[nH]1,4,0,5,44,15*,20
CSc1nc2ccc(Nc3nc(N4CCOCC4)nc(N4CCOCC4)n3)cc2s1,/,23,10,49,-5,3
Cc1cccc(-n2[nH]c(C)c(C=Nc3ccc4[nH]c(=O)[nH]c4c3)c2=O)c1,8,-3,-4,-20,32*,-1
Cc1cc(NC(=S)NC(=O)c2ccccc2)ccc1-c1cc2ccccc2oc1=O,42,-2,17,42,-6,9
CCN1C(=O)c2cccc3c(S(=O)(=O)NCc4cccnc4)ccc1c23,3,3,-5,10,0,-4
COc1ccc(CCN2CC(C(=O)NCCc3ccccc3C(F)(F)F)CCC2=O)cc1 (stereo unspecified),-21,25,/,12,-2,-2
O=C(/C=C\Nc1ccc2c(c1)OCO2)c1cccs1,4,-137,-4,-173,-11,1
CCOc1ccc(C(=O)Nc2cccc(NC(=O)c3cccs3)c2)cc1[N+](=O)[O-],/,4,/,/,7,10
COc1cccc(-c2csc(NC(=O)C3CC3)n2)c1,4,-61,-1,-89,20*,1
CC(C)c1c(C(=O)N/N=C/c2ccc(Cl)cc2Cl)nnn1-c1nonc1N,-3,0,9,16,7,4
O=C(O)c1nc2nc(Cl)c(Cl)nc2[nH]1,12,-1,2,-32,14*,0
N#CC(C(=O)Nc1ccc(Cl)cc1)=C1Nc2ccccc2N1,-6,-1,7,28,24*,0
COc1ccc(-c2ccc([C@H]3[C@H]4C=CC[C@@H](C)[C@@H]4C(=O)N3Cc3ccccc3)c(F)c2)cc1,66,-12,69,30,16*,0
CCC(=O)NC(=S)Nc1cccc(Cl)c1N1CCCCC1,85*,5,7,17,-10,3
CC(=O)Nc1nc(-c2cccs2)cs1,11,6,-3,1,1,1
SMILES,CSC inhib,Gli-Sufu antag,Beta cell apopt,Mdm2-MdmX inh,GRIN3A LBD mod,MPTP inh
O=C(NCc1ccco1)C(c1ccccc1F)N(Cc1cccnc1)C(=O)Cn1nnc2ccccc21 (stereo unspecified),-10,-20,0,2,11*,0
Cc1ccc(NC(=O)CSc2nnnn2-c2ccc3c(c2)OCO3)cc1C,-6,-3,-17,49,0,4
CCN(CCc1ccccc1)c1ccc2c(c1)C1CC2CCN1C(=O)OCc1ccccc1 (stereo unspecified),/,1,/,/,2,-1
CCCCn1c(NS(=O)(=O)c2ccccc2)c(S(=O)(=O)c2ccc(C)cc2)c2nc3ccccc3nc21,37,11,86*,/,1,11
O=C(NCc1ccccc1)C12CC3CC(CC(Br)(C3)C1)C2,-13,-4,-11,-23,0,0
COc1ccccc1C1CC(c2c(-c3ccccc3)c3cc(Cl)ccc3[nH]c2=O)=NN1S(C)(=O)=O (stereo unspecified),10,-24,18,37,25*,2
Cc1ccccc1NC(=S)Nc1ccccc1,-13,-21,-2,20,1,0
CCOC(=O)/C(C#N)=C/c1cc2ccccc2nc1Cl,0,-1,1,27,4,0
CCc1nnc(NC(=O)c2cccc(C(=O)Nc3nnc(CC)s3)n2)s1,40,85*,76*,/,1,-10
C#CCn1cc(/C=N/Nc2nc3ccccc3[nH]2)c2ccccc21,92*,-24,55,15,-4,45
CCCn1c(N)c(C(=O)CSc2nc(C3CC3)n(-c3ccccc3)n2)c(=O)[nH]c1=O,-6,-6,-3,25,0,0
CCOC(=O)c1[nH]cnc1N=Nc1c(O)ccc2ccccc12,72,57*,97*,/,1,8
COc1ccc(Nc2nc(-c3ccc4c(c3)NC(=O)CO4)cs2)cc1,6,-1,11,-9,15*,2
Cc1nc(SCc2nc3ccccc3[nH]2)c2oc3cc([N+](=O)[O-])ccc3c2n1,/,5,-8,16,1,-1
CCCNC(=O)CN1CCN(c2cc3ccccc3c(Cl)n2)CC1,-8,0,3,3,1,2
COc1ccc2c(N)c(C(=O)NN)[nH]c2c1,-24,2,/,14,0,2
CC(=O)N1CCN(c2ccc(NS(=O)(=O)c3ccc(C)cc3)cc2)CC1,3,28,2,15,-2,0
CCOC(=O)c1cnc2ccc(OCC)cc2c1NCc1cccnc1,-10,-27,3,-3,-8,4
CN(Cc1c(C(=O)N/N=C/c2cccc(O)c2)nnn1-c1nonc1N)c1ccccc1,4,-28,-3,13,31*,-1
